This note sets out measurements from PubChem BioAssay.

Records with an inconclusive call do not appear. Calls of active or inactive are those of the source. Unless noted, no stated cut-off is given here; in the data, active means percent of DMSO control GFP below about 86%; inactive means the rest, inconclusive results apart.

As usually defined, the inhibition is the drop in the measured response relative to a control, in per cent.

Test [1] is described as follows: yeast TOR pathway RPL19A-GFP modulators, primary screen, cell-based, S. cerevisiae, multiplex flow cytometry (AID 1862).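 Further: lower values mimic rapamycin by blocking the RPL19A rise seen in DMSO cells.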 The settings on record: S. cerevisiae RPL19A-GFP strain, flow cytometry fluorescence, 3 h; at 10 µM; stronger effect = lower value.
A short description of test [2]: modulators of MEP2-GFP levels in yeast, primary screen, S. cerevisiae, multiplex flow cytometry (AID 1867;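 active means GFP response, as percent of the DMSO control, above the screen-wide mean plus 3 SD, about 139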;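 further: median GFP channel fluorescence of barcode-gated MEP2-GFP cells measured by flow cytometry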). As to conditions: S. cerevisiae MEP2-GFP strain, 3 h, at 10 µM, stronger effect = higher value, 100% means same as DMSO wells. Background: In flow cytometry, cells or beads pass a laser one at a time.
Test [3] can be described thus: modulators of CIT2-GFP expression in yeast, primary screen, S. cerevisiae, GFP fusion, multiplex flow cytometry (AID 1870;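 active means percent response above a set limit, the screen-wide mean plus 3 SD, cut at about 130% in these data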;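 further: barcoded CIT2-GFP strain pooled with four other GFP strains with rapamycin as positive control; median GFP fluorescence per well over plate mean of DMSO wells so 100% = DMSO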). The settings on record: 3 h, at 10 µM, stronger effect = higher value.
Test [4] can be described thus: modulators of LAP4-GFP expression in yeast, primary screen, S. cerevisiae, multiplex flow cytometry (AID 1873;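 active means GFP signal, as percent of the solvent control, above the screen mean plus 3 SD, about 149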). The settings on record: 3 h, at 10 µM, stronger effect = higher value.
A short description of test [5]: modulators of AGP1-GFP expression in yeast TOR pathway, primary screen, cell-based, multiplex flow cytometry, S. cerevisiae (AID 1887;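 active means GFP signal above the screen-wide mean plus 3 SD, that is over about 124.5% of the solvent control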;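 further: AGP1-GFP fusion strain of S. cerevisiae within a five-strain barcoded multiplex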). The settings on record: 3 h, at 10 µM, stronger effect = higher value.
A short description of test [6]: inhibitors of CD8+ T cell-vesicle binding, pilot screen, LFA-1/ICAM-1 modulator project, MLPCN validation set, flow cytometry (AID 2523;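 active means response below a set limit, under 55% cells CD8-positive and vesicle-bound, and CD8 cells' 90th-percentile brightness under 279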;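 on vesicle binding response: mean PE anti-B7-1 fluorescence of CD8+ cells relative to row control; 100% = QL9-loaded vesicles with DMSO vehicle in the same plate row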). As to conditions: 2C mouse CD8+ T cells, at 7 µM, stronger effect = lower value; double positive events: measured here: CD8+/vesicle+ event percentage.
Test [7] deals with Integrin beta-1 (Homo sapiens) + Integrin alpha-4 (Homo sapiens) (UniProt P13612+P05556). The test can be described thus: inhibition of HUTS-21 binding to VLA-4, pilot screen, VLA-4 allosteric modulator project, U937 cells, HUTS-21 mAb, flow cytometry, validation set (AID 2674;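 active means inhibition above 50%, about 3 SD of the validation set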;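 further: antibody binding induced by the VLA-4 ligand LDV present at three times its Kd; 0% = LDV ligand with antibody and no compound and 100% = antibody without LDV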). As to conditions: HUTS-21 LIBS mAb binding, at 6.7 µM, stronger effect = higher value, binding induced by LDV ligand.

Test [8] in a line: superoxide lowering in aged yeast cells, pilot screen, validation compound set (AID 2706;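 active means superoxide response below 65% of plate, a cut near 3 SD across the whole screen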;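 further: yeast exposed to compound for one week at 30 degrees C before staining; 100% = mean of all compound wells on the same plate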). The settings on record: S. cerevisiae aging, superoxide DHE fluorescence; at 10 µM; stronger effect = lower value.
The target of test [9] is Beta-adrenergic receptor kinase 1 (Homo sapiens) (UniProt P25098). The test can be described thus: GRK2 binders displacing RNA aptamer, biochemical, validation, human GRK2, bead flow cytometry (AID 488806;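 active means aptamer binding inhibition above 30%, about 3 SD of noise from non-fluorescent compounds; inactive means inhibition at or below 30%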). The settings on record: bead-bound GRK2, FAM-aptamer displacement, at 10 µM, stronger effect = higher value.
For test [10], the target named is Beta-2 adrenergic receptor (Homo sapiens) (UniProt P07550). Nature of the test: beta2AR agonists driving receptor internalization, pilot screen, cell-based, FAP fluorogen, flow cytometry, validation set (AID 504459;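 active means percent response above 42, roughly 3 SD of non-fluorescent test compounds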;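 further: agonist-driven loss of surface beta2AR via internalization measured by FAP dye flow cytometry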). The settings on record: Am2.2-beta2AR cells, FAP surface receptor flow cytometry; at 10 µM; stronger effect = higher value.
Test [11] addresses AP-2 complex subunit beta (Homo sapiens) (UniProt P63010). The test can be described thus: inhibitors of arrestin peptide binding to AP2, pilot screen, biochemical, validation set, GST-AP2 beads, flow cytometry (AID 504541;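 active means inhibition above 54%, about 3 SD of non-fluorescent compounds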;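 further: AP2 carries R879A mutation and is captured from E. coli lysate; bead-bound FITC arrestin peptide fluorescence measuring arrestin peptide binding to AP2; 0% = DMSO wells and 100% = excess unlabeled arrestin peptide control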). As to conditions: FITC arrestin peptide, at 10 µM, stronger effect = higher value, AP2 beta2 appendage fragment, R879A mutant.
Test [12] in a line: yeast V-ATPase proton transport modulators, S. cerevisiae, pHLuorin, HTS validation (AID 504600; in the data active means response above about 15%;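 further: plate controls were DMSO for no effect and reference compound for full effect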). As to conditions: S. cerevisiae pHLuorin cytosolic pH, at 10 µM, stronger effect = higher value.
The subject of test [13] is anti-desmoglein-3 scFv antibody binding to human DSG3. The test can be described thus: inhibitors of anti-DSG3 scFv binding to DSG3, pilot screen, biochemical, validation compound set, bead-based, flow cytometry (AID 588368;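 active means binding below the plate cutoff, the plate median minus 3 SD, with a reading above zero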;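 further: signal is the median channel fluorescence of bead-bound GFP antibody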). The settings on record: Protein G beads, DSG3-Fc, scFv-GFP binding, at 10 µM, stronger effect = lower value.
The nature of test [14]: inhibitors of fungal efflux pumps CDR1, CDR2, MDR1, pilot screen, validation compound set, multiplex, phenotypic (AID 588506;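 active means efflux inhibition above 0.42, the validation set average plus 4 SD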;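 further: Nile Red retained in cells so higher fluorescence means more efflux inhibition; 0 = negative control wells and 1 = enniatin B 25 µM full block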). As to conditions: S. cerevisiae pump-expressing triplex, Nile Red efflux flow cytometry; at 10 µM; stronger effect = higher value; the pumps come from Candida albicans.
Test [15] deals with ATP-binding cassette sub-family B member 6 (Homo sapiens) (UniProt Q9NP58). The test can be described thus: ABCB6 transporter inhibitors, pilot screen, K562-ABCB6 cells, flow cytometry, validation set (AID 588550;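 active means inhibition above the screen-wide mean plus 3 SD, about 51%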;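 further: 0% = DMSO wells and 100% = benzethonium chloride 70 µM positive control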). The settings on record: K562-ABCB6 porphyrin accumulation, 1 h, at 10 µM, stronger effect = higher value.
Test [16] is described as follows: promoters of myeloid differentiation in arrested cells, primary screen, cell-based, GFP/MAC1 double positive, flow cytometry, validation set (AID 588685;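 active means differentiation response of at least 50%, scaled between solvent and reference control, from cells with both markers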;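 further: compound exposure lasts four days before antibody staining and flow analysis; 0% = DMSO wells and 100% = 5 µM fulvestrant positive control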). The settings on record: ER-HoxA9 marrow cells, stronger effect = higher value, normalized: vehicle 0, fulvestrant 100.

Chain of Integrin beta-1 (Homo sapiens) + Integrin alpha-4 (Homo sapiens) (P05556 whole entry, looked up): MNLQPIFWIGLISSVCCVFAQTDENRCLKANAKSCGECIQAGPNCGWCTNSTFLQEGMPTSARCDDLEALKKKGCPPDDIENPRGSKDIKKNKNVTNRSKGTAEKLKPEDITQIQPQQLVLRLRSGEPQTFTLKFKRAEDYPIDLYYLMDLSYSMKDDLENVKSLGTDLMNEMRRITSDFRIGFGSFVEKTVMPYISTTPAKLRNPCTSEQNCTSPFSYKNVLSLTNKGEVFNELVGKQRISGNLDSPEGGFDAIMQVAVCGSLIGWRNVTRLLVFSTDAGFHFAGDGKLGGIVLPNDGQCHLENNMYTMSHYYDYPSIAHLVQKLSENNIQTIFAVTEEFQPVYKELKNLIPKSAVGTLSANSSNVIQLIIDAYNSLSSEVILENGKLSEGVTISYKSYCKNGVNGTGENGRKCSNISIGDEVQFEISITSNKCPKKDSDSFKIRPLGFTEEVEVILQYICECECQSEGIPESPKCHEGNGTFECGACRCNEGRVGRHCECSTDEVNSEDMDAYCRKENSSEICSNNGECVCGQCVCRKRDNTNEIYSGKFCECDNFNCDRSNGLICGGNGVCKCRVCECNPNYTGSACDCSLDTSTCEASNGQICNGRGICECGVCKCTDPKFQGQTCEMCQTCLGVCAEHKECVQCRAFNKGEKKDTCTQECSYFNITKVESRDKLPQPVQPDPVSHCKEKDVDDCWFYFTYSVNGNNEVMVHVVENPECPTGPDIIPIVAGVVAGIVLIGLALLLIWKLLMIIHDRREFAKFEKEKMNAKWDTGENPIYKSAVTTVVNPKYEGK
Chain of Integrin beta-1 (Homo sapiens) + Integrin alpha-4 (Homo sapiens) (P13612 whole entry, looked up): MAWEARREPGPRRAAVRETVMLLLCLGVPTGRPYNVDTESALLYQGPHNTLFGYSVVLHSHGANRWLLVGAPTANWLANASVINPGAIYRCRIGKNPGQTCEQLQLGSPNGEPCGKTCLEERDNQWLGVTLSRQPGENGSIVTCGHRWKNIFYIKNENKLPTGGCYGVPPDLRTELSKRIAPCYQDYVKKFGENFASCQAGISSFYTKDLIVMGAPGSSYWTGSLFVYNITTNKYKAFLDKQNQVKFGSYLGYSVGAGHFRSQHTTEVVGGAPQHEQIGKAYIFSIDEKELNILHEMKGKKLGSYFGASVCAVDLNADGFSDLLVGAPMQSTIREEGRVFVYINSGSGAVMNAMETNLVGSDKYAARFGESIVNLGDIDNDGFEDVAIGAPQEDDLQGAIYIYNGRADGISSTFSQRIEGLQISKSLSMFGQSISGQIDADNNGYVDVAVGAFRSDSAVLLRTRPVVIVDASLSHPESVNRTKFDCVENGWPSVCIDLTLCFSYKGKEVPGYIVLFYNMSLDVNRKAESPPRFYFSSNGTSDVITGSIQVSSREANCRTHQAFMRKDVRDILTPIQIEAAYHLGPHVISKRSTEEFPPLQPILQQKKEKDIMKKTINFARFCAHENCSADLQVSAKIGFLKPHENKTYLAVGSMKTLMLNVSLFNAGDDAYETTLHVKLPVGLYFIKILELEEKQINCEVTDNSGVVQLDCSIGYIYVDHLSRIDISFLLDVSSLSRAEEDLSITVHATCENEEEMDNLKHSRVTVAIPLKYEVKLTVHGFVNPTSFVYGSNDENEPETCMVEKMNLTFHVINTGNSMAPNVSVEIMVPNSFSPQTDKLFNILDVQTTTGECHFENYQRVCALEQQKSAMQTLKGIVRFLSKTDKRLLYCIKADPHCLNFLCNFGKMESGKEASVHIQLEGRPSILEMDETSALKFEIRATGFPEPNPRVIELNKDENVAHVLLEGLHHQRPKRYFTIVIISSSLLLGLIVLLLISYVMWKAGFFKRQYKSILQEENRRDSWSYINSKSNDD
Chain of AP-2 complex subunit beta (Homo sapiens) (P63010 whole entry, looked up, the tested form may be a part, one chain of several): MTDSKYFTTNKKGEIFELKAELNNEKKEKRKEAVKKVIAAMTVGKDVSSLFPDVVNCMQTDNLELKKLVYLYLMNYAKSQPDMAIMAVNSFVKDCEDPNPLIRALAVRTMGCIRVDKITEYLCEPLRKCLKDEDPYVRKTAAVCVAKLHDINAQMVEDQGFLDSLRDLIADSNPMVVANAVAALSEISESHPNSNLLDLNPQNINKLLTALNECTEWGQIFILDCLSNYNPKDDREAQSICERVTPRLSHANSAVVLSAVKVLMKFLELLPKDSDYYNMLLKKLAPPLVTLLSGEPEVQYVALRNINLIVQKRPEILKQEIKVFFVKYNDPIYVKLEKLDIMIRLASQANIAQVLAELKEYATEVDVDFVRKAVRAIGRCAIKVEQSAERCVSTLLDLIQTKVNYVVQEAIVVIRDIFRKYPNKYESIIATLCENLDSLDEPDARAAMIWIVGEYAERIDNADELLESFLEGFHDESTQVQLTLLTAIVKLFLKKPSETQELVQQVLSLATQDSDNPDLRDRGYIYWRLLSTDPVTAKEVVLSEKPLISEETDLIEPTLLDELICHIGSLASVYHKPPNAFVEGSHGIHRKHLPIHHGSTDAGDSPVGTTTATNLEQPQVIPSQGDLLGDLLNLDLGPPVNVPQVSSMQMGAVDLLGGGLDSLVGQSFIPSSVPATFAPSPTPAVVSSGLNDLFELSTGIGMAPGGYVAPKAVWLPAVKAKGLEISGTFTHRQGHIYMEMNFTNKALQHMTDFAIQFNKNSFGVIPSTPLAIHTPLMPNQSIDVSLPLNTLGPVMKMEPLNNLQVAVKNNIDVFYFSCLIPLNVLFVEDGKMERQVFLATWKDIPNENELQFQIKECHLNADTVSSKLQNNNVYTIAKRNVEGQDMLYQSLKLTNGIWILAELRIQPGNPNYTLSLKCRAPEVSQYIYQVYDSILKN
Chain of Beta-adrenergic receptor kinase 1 (Homo sapiens) (P25098 whole entry, looked up): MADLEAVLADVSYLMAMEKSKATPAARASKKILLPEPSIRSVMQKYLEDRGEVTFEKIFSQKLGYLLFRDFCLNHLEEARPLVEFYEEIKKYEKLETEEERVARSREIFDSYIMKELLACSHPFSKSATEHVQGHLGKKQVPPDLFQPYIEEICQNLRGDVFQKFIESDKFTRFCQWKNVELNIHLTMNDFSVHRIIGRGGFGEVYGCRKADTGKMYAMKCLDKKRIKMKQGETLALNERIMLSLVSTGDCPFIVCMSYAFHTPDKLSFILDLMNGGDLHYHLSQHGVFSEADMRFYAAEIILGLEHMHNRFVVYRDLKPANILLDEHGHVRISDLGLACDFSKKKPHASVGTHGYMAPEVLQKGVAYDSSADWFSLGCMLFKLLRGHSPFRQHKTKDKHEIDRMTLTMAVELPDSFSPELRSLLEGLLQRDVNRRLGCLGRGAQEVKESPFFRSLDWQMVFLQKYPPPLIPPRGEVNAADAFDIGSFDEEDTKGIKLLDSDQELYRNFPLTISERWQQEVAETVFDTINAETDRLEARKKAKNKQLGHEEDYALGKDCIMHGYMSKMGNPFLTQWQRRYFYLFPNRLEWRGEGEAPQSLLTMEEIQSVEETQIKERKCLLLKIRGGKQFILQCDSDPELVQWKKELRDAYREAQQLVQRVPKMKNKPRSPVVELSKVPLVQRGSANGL
Chain of Beta-2 adrenergic receptor (Homo sapiens) (P07550 whole entry, looked up): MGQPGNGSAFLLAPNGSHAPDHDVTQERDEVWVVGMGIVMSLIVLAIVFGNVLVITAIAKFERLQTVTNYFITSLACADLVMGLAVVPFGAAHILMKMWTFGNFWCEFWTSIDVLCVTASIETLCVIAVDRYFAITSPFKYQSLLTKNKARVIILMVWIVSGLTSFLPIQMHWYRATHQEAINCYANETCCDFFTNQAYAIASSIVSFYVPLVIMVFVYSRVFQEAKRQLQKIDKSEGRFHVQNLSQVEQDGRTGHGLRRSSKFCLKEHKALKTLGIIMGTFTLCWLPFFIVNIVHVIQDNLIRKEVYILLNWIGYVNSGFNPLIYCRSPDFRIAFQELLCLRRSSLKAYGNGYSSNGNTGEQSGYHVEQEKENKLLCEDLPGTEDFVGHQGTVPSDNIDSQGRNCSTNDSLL
Chain of ATP-binding cassette sub-family B member 6 (Homo sapiens) (Q9NP58 whole entry, looked up): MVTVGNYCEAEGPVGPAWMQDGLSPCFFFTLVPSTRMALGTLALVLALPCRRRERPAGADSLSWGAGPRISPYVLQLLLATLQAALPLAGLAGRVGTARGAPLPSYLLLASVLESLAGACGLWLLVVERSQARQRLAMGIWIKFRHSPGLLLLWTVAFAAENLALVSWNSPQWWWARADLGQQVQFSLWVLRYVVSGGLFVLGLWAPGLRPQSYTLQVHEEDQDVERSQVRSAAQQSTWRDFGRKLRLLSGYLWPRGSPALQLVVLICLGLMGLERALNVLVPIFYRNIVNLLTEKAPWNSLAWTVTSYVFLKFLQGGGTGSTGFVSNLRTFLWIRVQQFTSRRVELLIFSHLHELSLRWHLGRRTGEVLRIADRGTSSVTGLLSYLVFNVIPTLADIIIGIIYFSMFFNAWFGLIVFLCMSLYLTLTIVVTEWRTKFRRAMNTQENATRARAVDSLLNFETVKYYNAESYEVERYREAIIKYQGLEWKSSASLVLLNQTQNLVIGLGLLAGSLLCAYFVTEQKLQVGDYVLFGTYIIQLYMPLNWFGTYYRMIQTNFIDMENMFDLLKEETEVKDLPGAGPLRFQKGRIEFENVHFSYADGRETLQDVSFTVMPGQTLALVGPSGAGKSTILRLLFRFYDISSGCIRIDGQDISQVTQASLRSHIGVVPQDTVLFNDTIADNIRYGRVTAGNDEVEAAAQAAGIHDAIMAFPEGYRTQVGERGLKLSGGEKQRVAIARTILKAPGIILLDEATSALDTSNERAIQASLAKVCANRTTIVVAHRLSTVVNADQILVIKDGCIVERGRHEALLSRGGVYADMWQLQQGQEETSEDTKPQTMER

Regarding `CCOC(=O)C1=C(C)NC(C)=C(C(=O)OC)C1c1cccc([N+](=O)[O-])c1` (stereo not given), the percent of DMSO control GFP in test [1] is 91.3% (inactive). In addition, the GFP response vs DMSO in [2] is 124% (inactive); in test [4] it was 85.3% (inactive). In addition, the percent response of DMSO control in [3] was 95.2% (inactive). Besides, the GFP response, % of DMSO in test [5] was 91.5% (inactive). The compound further showed a double positive events in test [6] of 63.3%. In addition, the vesicle binding response in test [6] is 200% (inactive). The inhibition is 8.4% (inactive) in test [7], 41.2% (inactive) in [11] and 18% (inactive) in test [15]. In addition, the superoxide response (% of plate) in [8] was 104% (inactive). The aptamer binding inhibition in test [9] was 2% (inactive). Also, the response was -11.6% (inactive) in test [10] and -3.09% (inactive) in test [12]. In addition, the binding (% of control) in [13] is 95.6% (inactive). The efflux inhibition (fraction of control) in test [14] was 0.12 (inactive). The differentiation response in [16] is -1.64% (inactive).

Consider `O=C(O)CCCCCN=C1CCc2ccccc2N1`, for which the percent of DMSO control GFP in test [1] was 93% (inactive). For the same compound, the GFP response vs DMSO in test [2] was 132% (inactive); in [4], 80.9% (inactive). The percent response of DMSO control in test [3] is 101% (inactive). Besides, the GFP response, % of DMSO in test [5] is 90.5% (inactive). The compound also came in with a double positive events in test [6] of 63.5%. For the same compound, the vesicle binding response in test [6] is 163% (inactive). For the same compound, the figures for the inhibition in [7], in test [11] and in test [15] were 10.3% (inactive), 4% (inactive) and 9% (inactive), respectively. The superoxide response (% of plate) in test [8] is 118% (inactive). Also, the aptamer binding inhibition in [9] was 2% (inactive). For the same compound, the response in [10] is -6.38% (inactive); in test [12], -0.07% (inactive). Also, in test [13], the binding (% of control) was 98.7% (inactive). In test [14], the efflux inhibition (fraction of control) is 0.3 (inactive). Moreover, the differentiation response in test [16] is 0% (inactive).

As to `CN=C(NC#N)NCCSCc1nc[nH]c1C`, the percent of DMSO control GFP in test [1] was 102% (inactive). For the same compound, the values for the GFP response vs DMSO in test [2] and in test [4] were 101% (inactive) and 94.8% (inactive), respectively. In addition, the percent response of DMSO control in [3] was 109% (inactive). Further, the GFP response, % of DMSO in test [5] was 102% (inactive). For the same compound, the double positive events in test [6] worked out at 62.1%. The vesicle binding response in test [6] is 195% (inactive). Moreover, the inhibition was -14.5% (inactive) in test [7], 5.55% (inactive) in test [11] and 9% (inactive) in test [15]. The superoxide response (% of plate) in test [8] is 104% (inactive). In test [9], the aptamer binding inhibition was -1% (inactive). The figures for the response in test [10] and in test [12] were 3.13% (inactive) and 0.96% (inactive), respectively. Besides, the binding (% of control) in [13] is 103% (inactive). In [14], the efflux inhibition (fraction of control) was -0.44 (inactive). Also, the differentiation response in test [16] was -10.4% (inactive).

For `CN(C)CCOC(c1ccccc1)c1ccccc1` (tested in a mixture with another compound), the percent of DMSO control GFP in [1] was 103% (inactive). For the same compound, the figures for the GFP response vs DMSO in test [2] and in test [4] were 99.3% (inactive) and 91.4% (inactive), respectively. Further, the percent response of DMSO control in [3] is 98.9% (inactive). Also, the GFP response, % of DMSO in test [5] is 96.4% (inactive). For the same compound, the double positive events in test [6] stood at 58.3%. Besides, the vesicle binding response in test [6] was 138% (inactive). In addition, the inhibition in test [7] is 13% (inactive); in test [11] it was -10.1% (inactive); in test [15] it was 2% (inactive). Also, in test [8], the superoxide response (% of plate) is 91.9% (inactive). The aptamer binding inhibition in test [9] was 3% (inactive). The values for the response in test [10] and in test [12] were -5.43% (inactive) and -1% (inactive), respectively. In addition, the binding (% of control) in test [13] is 93.3% (inactive). Also, in [14], the efflux inhibition (fraction of control) is 0.27 (inactive). In test [16], the differentiation response is 5.13% (inactive).

With `O=c1c(C(c2ccccc2)c2c(O)sc3ccccc3c2=O)c(O)sc2ccccc12`, the percent of DMSO control GFP in test [1] is 93.8% (inactive). For the same compound, the figures for the GFP response vs DMSO in test [2] and in test [4] were 97.6% (inactive) and 112% (inactive), respectively. In test [3], the percent response of DMSO control is 91.8% (inactive). Further, the GFP response, % of DMSO in [5] is 113% (inactive). The compound further returned a double positive events in [6] of 71.3%. The vesicle binding response in [6] was 187% (inactive). The inhibition is 15.9% (inactive) in test [7], -1.26% (inactive) in test [11] and -30% (inactive) in [15]. Besides, the superoxide response (% of plate) in test [8] is 90.1% (inactive). The aptamer binding inhibition in [9] was 1% (inactive). Moreover, the response is -1.18% (inactive) in test [10] and 0.43% (inactive) in test [12]. Moreover, the binding (% of control) in test [13] was 107% (inactive). In addition, the efflux inhibition (fraction of control) in [14] is -0.13 (inactive). Further, the differentiation response in test [16] was 37.4% (inactive).
